Experimental data from PubChem BioAssay (NCATS).
Where “and” joins values, the source holds several entries; their conditions need not be identical. Identical values can stand only once. Inconclusive results are not listed. Calls of active or inactive are those of the source. Calls follow the shape of the dose curve; as a rule, active = well fitted inhibition curve with a large enough effect; inconclusive = small, poorly fitted or top-dose-only effect; inactive = no such curve, though single readings can be large or run the other way.

Test: Primary qHTS for inhibitors of nuclear receptor binding SET domain protein 2 (NSD2) in an RCH-ACV wild type WT cells (2C) (AID 1645877); also: nearly all actives have a fitted effect of over 70% in size
Conditions: RCH-ACV (leukaemia line) NSD2 WT (2C) viability, CellTiter-Glo, 72 h; series mostly up to 44.9 µM
From the text: Assay Provider: Jonathan D. Licht, MD
University of Florida College of Medicine, Gainesville, FL
Mutations in epigenetic regulators are common in relapsed pediatric acute lymphoblastic leukemia (ALL). Here, we uncovered the mechanism underlying the relapse of ALL driven by an activating mutation of the NSD2 histone methyltransferase (p.E1099K). […] Correction of this mutation restored glucocorticoid sensitivity. The transcriptional response to glucocorticoids was blocked in NSD2 mutant cells due to depressed glucocorticoid receptor (GR) levels and the failure of glucocorticoids to autoactivate GR expression. […] Pre-treatment of NSD2 p.E1099K cell lines and PDX samples with PRC2 inhibitors reversed glucocorticoid resistance in vitro and in vivo.
High-throughput drug screening of isogenic RCH-ACV cell lines was performed at the National Center for Advancing Translational Science (NCATS), National Institutes of Health as previously described (1). Briefly, isogenic RCH-ACV NSD2 p.E1099K mutant (9B) and WT cells (2C) were plated at 500 cells/well in a 1536-well plate with a 72-hour incubation with compounds prior to addition of CellTiter-Glo to assess cell viability. NCATS libraries screened include: NPC, MIPE 5.0, Kinase and NPACT. To determine compound activity in the qHTS assay, the concentration-response data for each sample was plotted and modeled by a four-parameter logistic fit yielding IC50 and efficacy (maximal response) values. The area under the curve (AUC) of the dose-response curve ensures both efficacy (magnitude of cell killing) and potency (concentration that elicits cell killing) are accounted for in the analysis of activity.
1. Tobie D Lee, Olivia W Lee, Kyle R Brimacombe, Lu Chen, Rajarshi Guha, Sabrina Lusvarghi, Bethilehem G Tebase, Carleen Klumpp-Thomas, Robert W Robey, Suresh V Ambudkar, Min Shen, Michael M Gottesman, Matthew D Hall. A High-Throughput Screen of a Library of Therapeutics Identifies Cytotoxic Substrates of P-glycoprotein. Mol Pharmacol. 2019, Nov;96(5):629-640.
Potency is read from the fitted curve at half-maximal effect.

Row | SMILES | Potency
1 | Clc1ccc2ncc(-c3cccc(NC4CCNCC4)n3)n2c1 | 0.259 µM (active)
2 | CNc1ncc2cc(-c3cc(NC(=O)NCCC(C)(C)C)c(F)cc3C)c(C)nc2n1 | 0.59 µM (active)
3 | Cc1ccc(NC(=O)Nc2nnc(Sc3ncnc4cc(OCCCN5CCOCC5)ccc34)s2)cc1 | 5.17 µM (active)
4 | Cn1nccc1Nc1nccc(-c2ccn([C@H](CO)c3ccc(Cl)c(F)c3)c(=O)c2)n1 | 10.3 µM (active) and 8.33 µM (active)
5 | CC(C)n1cnc2c(Nc3cccc(Cl)c3)nc(NCCO)nc21 | 8.17 µM (active)
6 | CCOC(=O)CCC(=O)O[C@H]1[C@H](O[C@@H]2[C@@H](C)[C@H](O[C@H]3C[C@@](C)(OC)[C@@H](O)[C@H](C)O3)[C@@H](C)C(=O)O[C@H](CC)[C@@](C)(O)[C@H](O)[C@@H](C)C(=O)[C@H](C)CC2(C)O)O[C@H](C)C[C@@H]1N(C)C (stereo not given in full) | inactive
7 | Cc1ccc(Nc2ncc3c(n2)N(C)C(=O)N(c2cc(NC(=O)c4cccc(C(F)(F)F)c4)ccc2C)C3)cn1 | 0.059 µM (active)
8 | Cc1cc(Nc2nn(-c3ccccc3)c(=O)c3ccccc23)n[nH]1 | 1.03 µM (active)
9 | COc1cc2nc(-c3cc(F)ccc3O)nc(N[C@@H]3CNC[C@H]3C(C)(C)O)c2cc1OC | 4.09 µM (active) and 1.66 µM (active)
10 | O=C1O[C@H](C(O)CO)C(=O)C1=O (stereo not given in full) | inactive
11 | CC1=CC(=O)C(C(C)C)=C/C1=N/OC(=O)c1ccccc1C | 11.6 µM (active)
12 | Fc1ccc(C2CCNC[C@H]2COc2ccc3c(c2)OCO3)cc1 (stereo not given in full) | 11.5 µM (active)
13 | COc1ccc2c(c1)CC[C@@H]1[C@@H]2CC[C@]2(C)[C@@H](NCCCCCCN3C(=O)C=CC3=O)CC[C@@H]12 | 5.25 µM (active)
14 | OC[C@H]1O[C@@H](O[C@@H]2OC=C[C@H]3[C@H](O)[C@@H]4O[C@]4(CO)[C@@H]23)[C@H](O)[C@@H](O)[C@@H]1O | inactive
15 | COc1ccc(-c2cc(C(O)C3CCCCN3)c3ccccc3n2)cc1 (stereo not given) | 4.68 µM (active)
16 | CN(CCCNC(=O)c1ccc2nc3c(c(Cl)c2c1)CCCC3)Cc1ccccc1 | 8.17 µM (active)
17 | CC(C)n1nc(-c2ccc(NC(=O)Nc3cccc(C(F)(F)F)c3)cc2)c2c(N)ncnc21 | 0.259 µM (active)
18 | CC1OC2OC3C(OCC(O)C3O)OC(=O)C34CCC(C)(C)CC3C3=CCC5C6(C)CC(O)C(OC7OC(CO)C(O)C(O)C7OC7OCC(OC(=O)CC(C)(O)CC(=O)OC1C(OC1OCC(O)C(O)C1O)C2O)C(O)C7O)C(C)(CO)C6CCC5(C)C3(C)CC4O (stereo not given) | 3.17 µM (active)
19 | Cc1c[nH]c(/C=C2\C(=O)Nc3ccccc32)c1CCC(=O)O | 18.6 µM (active)
20 | CN(CC(=O)N(Cc1ccc(C2CCCCC2)cc1)c1ccc(C(=O)O)cc1)S(=O)(=O)c1c(F)c(F)c(F)c(F)c1F | 4.59 µM (active)

Row | SMILES | Potency
21 | NC(=O)c1ncn(C2O[C@H](CO)[C@@H](O)[C@H]2O)c1N (stereo not given in full) | inactive
22 | Cn1cc(-c2cc(Oc3cc(F)c(NC(=O)C4(C(=O)Nc5ccccc5)CC4)cc3F)ccn2)cn1 | 13.2 µM (active)
23 | CN(C)CCCCCCNC(=O)c1cccc(-c2cc(O)c3ncccc3c2)c1 | 7.28 µM (active)
24 | CC1OC2O[C@H]3[C@@H](OCC(O)[C@H]3O)OC(=O)C34CCC(C)(C)CC3C3=CCC5C6(C)CC(O)C(OC7OC(CO)C(O)C(O)C7O[C@@H]7OC[C@H](OC(=O)CC(C)(O)CC(=O)OC1C(OC1OCC(O)C(O)C1O)C2O)[C@@H](O)[C@H]7O)C(C)(CO)C6CCC5(C)C3(C)CC4 (stereo not given in full) | 4.47 µM (active)
25 | OCC(O)CCO/N=C1/C(c2c(O)[nH]c3ccccc23)=Nc2ccccc21 (stereo not given) | 2.59 µM (active)
26 | C=CC(=O)Nc1cc(Nc2nccc(-c3cn(C)c4ccccc34)n2)c(OC)cc1N(C)CCN(C)C | 2.95 µM (active)
27 | Cc1nnsc1C(=O)Nc1ccc(-n2nc(C(F)(F)F)cc2C(F)(F)F)cc1 | 11.5 µM (active)
28 | O=C(c1ccc(-c2ccc(Cl)cc2)o1)N(Cc1ccccn1)c1ccc(N2CCNCC2)cc1 | 16.4 µM (active)
29 | C=C1[C@@H](C)[C@H]2[C@H](Cc3c[nH]c4ccccc34)NC(=O)[C@]23C(=O)/C=C/C(=O)[C@H](O)/C(C)=C\[C@@H](C)C/C=C/[C@H]3[C@@H]1O | 0.796 µM (active)
30 | C=CC(=O)Nc1cccc(C)c1Nc1ncc2cc(-c3c(Cl)c(OC)cc(OC)c3Cl)ccc2n1 | 4.11 µM (active)
31 | CCC(=O)Nc1cccc(Oc2nc(Nc3ccc(N4CCN(C)CC4)cc3OC)ncc2Cl)c1 | 14.5 µM (active)
32 | COc1cc2nc(N3CCN(C)CC3)nc(NC3CCN(Cc4ccccc4)CC3)c2cc1OC | 5.78 µM (active)
33 | Cc1cc(CN)cc(C)c1NC(=O)c1ccc(-c2cc(Cl)ccc2Cl)o1 | 9.16 µM (active)
34 | CN1CCN(Cc2ccc(Nc3ncc(Cl)c(Nc4ccccc4S(=O)(=O)N(C)C)n3)cc2)CC1 | 0.0152 µM (active)
35 | COc1cc(F)ccc1-c1ncnc(Nc2cccc(CS(C)(=N)=O)c2)n1 (stereo not given) | 0.372 µM (active)
36 | O=C(Nc1cccc(Nc2nccc(Nc3cccc(C(F)(F)F)c3)n2)c1)C1CC1 | 2.59 µM (active)
37 | CNS(=O)(=O)c1ccc2c(c1)/C(=C/c1[nH]c3c(c1CCCN1CCN(C)CC1)CCCC3)C(=O)N2 | 16.6 µM (active)
38 | C=C1C(=O)O[C@@H]2C[C@@H](C)[C@]34C[C@]5(C(=O)O[C@H]6CC(C)=C([C@H](C)CCCO)[C@H](OC(=O)C(C)CC)[C@H]65)[C@@H](C(C)=C3C[C@@H]12)[C@H]4OC(C)=O (stereo not given in full) | 1.53 µM (active)
39 | CN(C)Cc1cccc(N=C(c2ccccc2)c2c(O)[nH]c3cc(C(N)=O)ccc23)c1 | inactive
40 | O=C1CCc2cc(S(=O)(=O)Nc3ccc(F)c(Cl)c3)c(F)cc2N1 | inactive
